An excerpt weighted towards active compounds, which were near 1.6% of everything screened.
KCNQ2 pot – potentiators of rat KCNQ2 potassium channel. hit rate 0.54% among 310,000. B-score at 10 µM. CHO-K1 KCNQ2, FluxOR thallium flux fluorescence; hits give high values. AID 2239, 2010;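 active = fluorescence ratio B-score at least 3 SD of library B-scores, with initial fluorescence B-score within 3 of them, cut at about 5.3 in these data; same plate scores as AID 2156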;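 note: B-score of peak minus minimum over baseline fluorescence ratio after K+ and Tl+ stimulus; positive B-score means potentiation of KCNQ2 with more thallium influx and brighter signal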
KCNQ2 inh – rat KCNQ2 potassium channel inhibitors, primary screen, cell-based, CHO-K1, FluxOR thallium flux, B-score; B-score at 10 µM; Potassium voltage-gated channel subfamily KQT member 2 (Rattus norvegicus), O88943; 20 min; hits give low values; hit rate 1.1% among 310,000; AID 2156, 2009;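 active = fluorescence ratio B-score at most minus 3 library SDs, with starting brightness B-score within 2 library SDs, cut at about -5.5 in these data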
Kir21 conf inh – mouse Kir2.1 channel blockers, retest, confirmation, cell-based, FluxOR thallium flux, duplicate | shares compounds with KCNQ2 pot | Kir2.1-expressing cells, FluxOR thallium flux fluorescence; hits give low values | Tl flux remaining, % of negative control (hits give low values), % at 10 µM | hit rate 41% among 2,300 | AID 2032, 2009;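 active = Primary-screen hit whose thallium flux fell at least 3 control SD below untreated wells in both duplicates, with normal baseline fluorescence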;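 note: 0% = blank wells without stimulus and 100% = stimulated no-compound controls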
HEK293 Tl flux – alters thallium flux in parental HEK293 cells, Kir2.1 counter-screen; hit rate 19% among 2,300; AID 2105; FluxOR signal as % of negative control (100 = no effect), % at 10 µM; shares compounds with KCNQ2 pot; FluxOR thallium flux fluorescence; 0% = unstimulated blank wells;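 active = dye signal at least 3 control SD above or below untreated wells in both duplicates, raw fluorescence within 3, either direction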;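 note: percent is based on the flux ratio of peak minus minimum fluorescence over baseline F0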
CHO-K1 Tl ctr – nonspecific thallium flux increase in parental CHO-K1, confirmation, counter-screen for KCNQ2 potentiator project, cell-based, FluxOR thallium flux, duplicate | shares compounds with KCNQ2 pot | parental CHO-K1 cells, FluxOR thallium flux fluorescence; zero = vehicle mean+3SD, 100% = vehicle-minus-blank window | activity increase over 3SD of controls, % at 10 µM | hit rate 43% among 1,200 | AID 2282, 2010;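 active = signal rise of at least 3 SD above the untreated control mean, in both duplicate wells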;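 note: counter screen of KCNQ2 potentiator hits so any rise reflects channel-independent effects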
KCNQ1 sel pot – human KCNQ1 channel potentiation off-target, confirmation, selectivity assay for KCNQ2 potentiator project, cell-based, CHO, FluxOR thallium flux; CHO KCNQ1 stable, FluxOR thallium flux fluorescence; beyond 3SD, as % of vehicle-control signal; shares compounds with KCNQ2 pot; activation over 3SD threshold, % at 10 µM; hit rate 28% among 1,200;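 active = fluorescence ratio rise of at least 3 SD of vehicle wells above their mean, in both replicate wells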;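 note: 0% = vehicle mean plus 3 SD and 100% = vehicle minus unstimulated blank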
KCNQ2 pot confirm – rat KCNQ2 channel potentiators, confirmation, cell-based, CHO, FluxOR thallium flux, duplicate; shares compounds with KCNQ2 pot; CHO-KCNQ2 cells, FluxOR thallium flux fluorescence; potentiation, less the hit threshold, % at 10 µM; hit rate 68% among 1,200; AID 2287, 2010;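 active = fluorescence ratio rising 3 SD or more over the vehicle control mean in both replicates, plus primary screen hit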;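 note: peak minus minimum thallium fluorescence divided by baseline after K/Tl stimulus; 0% = vehicle mean plus 3 SD and 100% = vehicle minus unstimulated blank difference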
Kir2-1 sel – mouse Kir2.1 channel activation off-target, confirmation, selectivity assay for KCNQ2 potentiator project, cell-based, HEK293, FluxOR thallium flux. hit rate 2% among 1,200. activity over 3SD threshold, % at 10 µM. shares compounds with KCNQ2 pot. HEK293 Kir2.1, FluxOR thallium flux fluorescence. AID 2345, 2010;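 active = fluorescence ratio rise of at least 3 SD above the vehicle-control mean, seen in both replicates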;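 note: 0% = vehicle mean plus 3 SD and 100% = vehicle minus no-stimulus blank window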
KCNQ2 W236L pot – potentiators of retigabine-insensitive KCNQ2 W236L, mechanism study for KCNQ2 potentiator project, cell-based, rat KCNQ2 W236L, CHO, automated patch clamp. shares compounds with KCNQ2 pot. automated patch clamp current. current increase over 3SD of negative controls (%), hits give high values, % at 25 µM. hit rate 10% among 940;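 active = current increase at least 3 SD of the untreated controls above them in both duplicate recordings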
Target sequence (O88943 whole entry W236L, looked up): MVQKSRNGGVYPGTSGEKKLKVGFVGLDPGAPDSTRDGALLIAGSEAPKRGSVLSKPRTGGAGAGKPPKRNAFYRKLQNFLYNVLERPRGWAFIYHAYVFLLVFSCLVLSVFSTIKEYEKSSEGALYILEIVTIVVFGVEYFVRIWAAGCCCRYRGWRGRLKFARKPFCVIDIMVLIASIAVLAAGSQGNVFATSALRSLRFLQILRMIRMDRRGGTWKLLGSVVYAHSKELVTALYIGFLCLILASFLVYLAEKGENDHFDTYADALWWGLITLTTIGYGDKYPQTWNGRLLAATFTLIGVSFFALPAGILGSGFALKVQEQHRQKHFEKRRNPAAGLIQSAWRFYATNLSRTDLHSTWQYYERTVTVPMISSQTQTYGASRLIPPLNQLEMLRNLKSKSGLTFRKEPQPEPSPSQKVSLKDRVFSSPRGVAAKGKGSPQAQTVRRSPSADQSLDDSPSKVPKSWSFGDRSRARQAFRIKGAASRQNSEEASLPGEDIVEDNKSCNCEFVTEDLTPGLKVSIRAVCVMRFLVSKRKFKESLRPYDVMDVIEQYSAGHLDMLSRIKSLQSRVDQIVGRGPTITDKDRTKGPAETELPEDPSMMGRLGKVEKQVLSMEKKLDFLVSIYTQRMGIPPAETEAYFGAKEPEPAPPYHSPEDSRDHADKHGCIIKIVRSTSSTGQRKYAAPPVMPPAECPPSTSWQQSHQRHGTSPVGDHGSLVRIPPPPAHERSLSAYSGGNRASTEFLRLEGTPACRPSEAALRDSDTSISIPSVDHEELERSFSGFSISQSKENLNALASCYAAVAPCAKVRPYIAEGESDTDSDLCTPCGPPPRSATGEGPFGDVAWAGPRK
Active calls of the source: *; i = inactive; x = no result given.

SMILES	KCNQ2 pot	KCNQ2 inh	Kir21 conf inh	HEK293 Tl flux	others
COc1ccc(CCNc2ncnc3sc(C)cc23)cc1OC	x	i	65.0%*	i
O=C(NCCNCc1ccc(F)cc1)c1ccco1	1.18	i	x	x
Cc1csc(NC(=O)c2cc3c(s2)CCCCC3)n1	1.28	i	x	x
Cc1ccc(C(=O)O)cc1N=Cc1cc(Br)cc(Br)c1O	10.5*	i	i	i	CHO-K1 Tl ctr=-20.1;KCNQ1 sel pot=-20.7;KCNQ2 pot confirm=30.9*;Kir2-1 sel=-20.6;KCNQ2 W236L pot=i
CC(=O)Nc1cccc(OCC(=O)NC(C)c2ccc3ccccc3c2)c1 (configuration not stated)	2.52	i	56.0%*	i
Cc1nc(N2CCN(Cc3ccccc3)CC2)nc2c1C(=O)CC(C)C2 (configuration not stated)	x	i	65.0%*	i
Oc1c(Cl)cc(Cl)cc1/C=N/Nc1ncc(Br)cn1	x	i	x	x
Nc1cc(N)nc(SCCc2ccccc2)n1	0.31	i	x	x
O=C(COC(=O)Cc1c[nH]c2ccccc12)NC1CCCCC1	0.06	i	42.0%*	i
O=C(O)CCCCCNC(=O)c1cccc(Br)c1	x	i	x	x
CC(=O)C1=C(O)C(=O)N(Cc2ccco2)C1c1ccc(F)cc1 (configuration not stated)	x	i	x	x
O=C(CN1CCC(Cc2ccccc2)CC1)NCCc1ccc(F)cc1	16*	i	x	x	CHO-K1 Tl ctr=68.6*;KCNQ1 sel pot=-18.8;KCNQ2 pot confirm=56.2*;Kir2-1 sel=-90.2;KCNQ2 W236L pot=i
Cc1ccc2cc(C(c3nnnn3C3CCCC3)N3CCN(c4ccc(F)cc4)CC3)c(=O)[nH]c2c1 (configuration not stated)	x	i	x	x
Cc1ccc(C)c(N=Nc2ccc(O)c3ncccc23)c1	2.4	i	x	x
Cc1nc2c3ccccc3nc(NNC(=O)CCC(=O)NCCN3CCN(c4ccccc4)CC3)n2n1	x	i	x	x
Cc1ccc(NC(=S)NC(=O)c2sc3ccccc3c2Cl)c(C(=O)O)c1	13.7*	i	i	i	CHO-K1 Tl ctr=2.0*;KCNQ1 sel pot=-14.9;KCNQ2 pot confirm=28.7*;Kir2-1 sel=-20.1;KCNQ2 W236L pot=i
O=C(O)/C(CC(=O)c1ccc(Cl)cc1)=N/Nc1ccc([N+](=O)[O-])cc1[N+](=O)[O-]	7.68*	i	i	i	CHO-K1 Tl ctr=-9.2;KCNQ1 sel pot=-8.5;KCNQ2 pot confirm=32.4*;Kir2-1 sel=-50.0;KCNQ2 W236L pot=i
COc1cccc(C(=O)NNC(=O)C(=O)Nc2cccc3ccccc23)c1	12.8*	i	i	i	CHO-K1 Tl ctr=-10.0;KCNQ1 sel pot=8.8*;KCNQ2 pot confirm=-11.6;Kir2-1 sel=-26.8
CCN(CC(=O)Nc1ccccc1OC)C(=O)c1cc(-c2ccccc2)nn1-c1ccccc1	x	i	x	x
COc1ccc(Cl)cc1NC(=O)CN(C)C(=O)Cc1ccsc1	x	i	x	x
CC1=C(C)/C(=N\OS(=O)(=O)c2ccccc2)C=CC1=O	6.91*	i	69.0%*	i	CHO-K1 Tl ctr=16.8*;KCNQ1 sel pot=-17.1;KCNQ2 pot confirm=27.8*;Kir2-1 sel=-64.2;KCNQ2 W236L pot=56.6%*
CC(C)n1c(O)c(N=NC(=O)CNC(=O)CCc2ccccc2)c2ccccc21	2.33	i	x	x
OC(CNCC1(N2CCCCC2)CCCCC1)COc1ccc(Cl)cc1Cl (configuration not stated)	2.54	i	50.0%*	75.0%*
CN(CCO)C1=CC(=O)CC(C)(C)C1	0.99	i	x	x
Cc1ccc(C)c(N2CCN(S(=O)(=O)c3ccc4c(c3)NC(=O)CO4)CC2)c1	1.31	i	x	x
SMILES	KCNQ2 pot	KCNQ2 inh	Kir21 conf inh	HEK293 Tl flux	others
Cc1cc(SCC(=O)OCC(=O)N2CCCC2=O)c(C)cc1Br	1.06	i	i	i
Cc1cc(Cl)cc(C)c1OCCOCCNCc1ccccc1	x	i	14.5%*	i
N#C/C(=C\c1ccc(-c2cccc([N+](=O)[O-])c2)o1)C(=O)Nc1nc(-c2cccs2)cs1	6.77*	i	i	i	CHO-K1 Tl ctr=16.7*;KCNQ1 sel pot=-20.0;KCNQ2 pot confirm=-17.5;Kir2-1 sel=-38.2
CCc1ccc(S(=O)(=O)NCCOc2cccc3cccnc23)cc1	x	i	69.5%*	i
COc1ccc(CCNC(=O)CSc2nc3[nH]ncc3c(=O)n2-c2ccc(Br)cc2)cc1OC	x	i	x	x
Cc1cc(OCC(O)CNC(C)c2ccccc2)ccc1C(C)C (configuration not stated)	3.9	i	i	i
CCCn1c(C)cc(C)c(C#N)c1=O	x	i	x	x
CC(=O)Nc1ccc(S(=O)(=O)NNC(=O)c2cccc3ccccc23)cc1	1.98	i	x	x
O=C(NCc1ccc(F)cc1)Nc1cccc(Cl)c1	5.84*	i	i	i	CHO-K1 Tl ctr=87.3*;KCNQ1 sel pot=54.3*;KCNQ2 pot confirm=12.7*;Kir2-1 sel=-35.8;KCNQ2 W236L pot=i
Cc1ccc(CNC(=O)c2sc3nc4c(c(C(F)(F)F)c3c2N)CCC4)cc1	x	i	x	x
c1ccc(CN(Cc2ccco2)C(c2ccncc2)c2nnnn2C2CCCC2)cc1 (configuration not stated)	x	i	x	x
COc1ccc(-c2noc(N3CCC(C(=O)Nc4ccc(OC)c(OC)c4)CC3)n2)cc1	x	i	x	x
Nc1c(Cl)cc(-c2csc(N3CCCC3c3nc4cc(Cl)c(N5CCCCC5)cc4n3CCOCCO)n2)cc1Cl (configuration not stated)	6.28*	i	i	i	CHO-K1 Tl ctr=3.5*;KCNQ1 sel pot=-22.5;KCNQ2 pot confirm=-10.8;Kir2-1 sel=-23.9;KCNQ2 W236L pot=i
Cc1ccc(COc2cccc(/C=N/NC(=O)c3nnn(-c4nonc4N)c3C)c2)cc1	x	i	x	x
CCN(CC)CCCN(C(=O)c1ccc(OC)cc1)c1nc(-c2ccc(OC)cc2)cs1	1.34	i	77.5%*	i
CCOC(=O)c1csc(N/N=C2\CCCc3ccccc32)n1	5.46*	i	i	i	CHO-K1 Tl ctr=21.6*;KCNQ1 sel pot=-12.7;KCNQ2 pot confirm=-10.3;Kir2-1 sel=-42.6;KCNQ2 W236L pot=i
CCC(C)(C)C1CCc2c(sc(NC(=O)c3ccccc3C(=O)O)c2C#N)C1 (configuration not stated)	8.34*	i	i	151.0%*	CHO-K1 Tl ctr=-0.5;KCNQ1 sel pot=-21.4;KCNQ2 pot confirm=15.6*;Kir2-1 sel=-19.4;KCNQ2 W236L pot=i
C[C@@H](C(=O)NCC1CC1)[C@@H]1C[C@@]1(C)[C@@H](NC(=O)OCc1ccccc1)c1ccccc1	x	i	x	x

Screening data from PubChem.
